Measurements: PubChem BioAssay (NCATS)
Results filed as inconclusive are left out. Where a call stands in place of a potency, no number is given. The source made the active and inactive calls. Unless noted, the call rests on the fitted dose curve; in most records, active means well fitted curve in the direction sought with a large enough effect; inconclusive means small, poorly fitted or top-dose-only effect, or another doubt; inactive means no such curve, though single readings can be large; an effect the other way counts as inactive or inconclusive.

Experiments:
[1] = biological target: Rap guanine nucleotide exchange factor 3 (Homo sapiens) (UniProt O95398); assay: Confirmatory qHTS for agonist of cAMP-regulated guanine nucleotide exchange factor 3 (EPAC1) (AID 1645881);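 further: EPAC1 catalysed release of BODIPY-GDP from Rap1B seen as fluorescence loss; nearly all actives have a fitted effect of over 75% in size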
Rap guanine nucleotide exchange factor 3 (Homo sapiens), sequence (O95398 whole entry, looked up): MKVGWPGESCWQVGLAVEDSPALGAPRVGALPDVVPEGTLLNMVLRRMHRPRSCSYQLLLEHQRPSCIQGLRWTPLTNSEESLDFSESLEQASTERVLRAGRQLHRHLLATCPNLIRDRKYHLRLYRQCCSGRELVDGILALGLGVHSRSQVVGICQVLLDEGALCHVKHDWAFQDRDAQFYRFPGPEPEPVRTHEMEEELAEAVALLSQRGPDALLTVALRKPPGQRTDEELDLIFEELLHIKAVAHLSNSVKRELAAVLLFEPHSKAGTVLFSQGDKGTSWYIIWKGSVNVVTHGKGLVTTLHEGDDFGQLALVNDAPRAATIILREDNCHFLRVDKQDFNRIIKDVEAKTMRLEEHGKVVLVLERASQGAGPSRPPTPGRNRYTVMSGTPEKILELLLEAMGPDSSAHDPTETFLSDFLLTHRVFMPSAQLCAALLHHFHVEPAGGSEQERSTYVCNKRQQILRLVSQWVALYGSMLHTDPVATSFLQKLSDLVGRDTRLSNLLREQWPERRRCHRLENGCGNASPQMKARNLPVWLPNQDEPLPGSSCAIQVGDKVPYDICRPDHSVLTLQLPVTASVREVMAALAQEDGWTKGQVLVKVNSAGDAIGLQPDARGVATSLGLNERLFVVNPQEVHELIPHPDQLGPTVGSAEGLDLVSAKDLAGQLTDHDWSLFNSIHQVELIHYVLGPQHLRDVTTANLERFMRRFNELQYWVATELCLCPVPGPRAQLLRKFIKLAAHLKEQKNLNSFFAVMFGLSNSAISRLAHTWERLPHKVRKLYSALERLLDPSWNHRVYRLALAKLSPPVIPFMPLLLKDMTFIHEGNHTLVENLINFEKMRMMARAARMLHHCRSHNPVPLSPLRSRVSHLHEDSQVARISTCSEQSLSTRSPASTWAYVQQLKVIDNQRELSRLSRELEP

[2] = biological target: Rap guanine nucleotide exchange factor 4 (Homo sapiens) (UniProt Q8WZA2); assay: Confirmatory qHTS for agonist of cAMP-regulated guanine nucleotide exchange factor 4 (EPAC2) (AID 1645884);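 further: nucleotide exchange releases bodipy-GDP from Rap1 and this lowers its fluorescence; nearly all actives have a fitted effect of over 65% in size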
Rap guanine nucleotide exchange factor 4 (Homo sapiens), sequence (Q8WZA2 whole entry, looked up): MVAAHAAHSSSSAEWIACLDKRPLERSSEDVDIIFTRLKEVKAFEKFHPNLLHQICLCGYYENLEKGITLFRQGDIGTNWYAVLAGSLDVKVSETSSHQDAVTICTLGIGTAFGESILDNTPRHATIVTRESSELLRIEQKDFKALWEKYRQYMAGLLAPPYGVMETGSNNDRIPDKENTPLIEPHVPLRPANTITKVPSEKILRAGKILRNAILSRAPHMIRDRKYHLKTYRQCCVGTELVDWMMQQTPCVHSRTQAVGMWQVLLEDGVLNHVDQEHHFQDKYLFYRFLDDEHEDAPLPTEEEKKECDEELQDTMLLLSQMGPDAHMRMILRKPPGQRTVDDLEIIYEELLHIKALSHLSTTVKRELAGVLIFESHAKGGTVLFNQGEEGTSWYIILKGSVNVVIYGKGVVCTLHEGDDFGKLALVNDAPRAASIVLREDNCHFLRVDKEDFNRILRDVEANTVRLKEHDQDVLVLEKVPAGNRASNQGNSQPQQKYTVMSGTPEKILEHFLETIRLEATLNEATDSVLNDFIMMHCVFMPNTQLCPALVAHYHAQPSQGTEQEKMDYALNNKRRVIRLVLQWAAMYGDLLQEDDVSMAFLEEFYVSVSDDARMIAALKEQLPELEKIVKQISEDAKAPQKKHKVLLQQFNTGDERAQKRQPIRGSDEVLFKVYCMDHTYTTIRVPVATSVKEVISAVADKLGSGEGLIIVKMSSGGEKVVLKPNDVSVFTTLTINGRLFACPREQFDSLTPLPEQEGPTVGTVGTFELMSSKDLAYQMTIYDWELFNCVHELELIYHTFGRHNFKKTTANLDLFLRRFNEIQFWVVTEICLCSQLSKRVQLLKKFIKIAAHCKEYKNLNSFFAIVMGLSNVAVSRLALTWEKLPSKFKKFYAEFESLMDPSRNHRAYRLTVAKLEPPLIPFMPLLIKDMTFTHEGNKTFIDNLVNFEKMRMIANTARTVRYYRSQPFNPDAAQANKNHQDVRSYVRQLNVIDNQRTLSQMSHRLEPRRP

[3] = biological target: Rap guanine nucleotide exchange factor 4 (Homo sapiens) (UniProt Q8WZA2); assay: Confirmatory qHTS for antagonist of cAMP-regulated guanine nucleotide exchange factor 4 (EPAC2) (AID 1645885); further: nearly all actives have a fitted effect of over 25% in size; further: potency means the concentration at half of the fitted maximal effect
[4] = biological target: Rap guanine nucleotide exchange factor 3 (Homo sapiens) (UniProt O95398); assay: Counterscreen qHTS for antagonist of cAMP-regulated guanine nucleotide exchange factor 3 (EPAC1) (AID 1645888);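 further: fluorescence loss as bound BODIPY-GDP is released from Rap1B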
Summary of the method: (§1)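 Measured: fluorescence of BODIPY-GDP bound to Rap1B, which falls as exchange proceeds. Conditions include 50 uM competing GDP, 5 and 30 min reads, and a later cAMP challenge for antagonist detection.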

[5] = biological target: Rap guanine nucleotide exchange factor 3 (Homo sapiens) (UniProt O95398); assay: Counterscreen qHTS for agonist of cAMP-regulated guanine nucleotide exchange factor 3 (EPAC1) (AID 1645889); further: nearly all actives have a fitted effect of over 40% in size
Summary of the method: as §1

[6] = biological target: Catechol O-methyltransferase (Homo sapiens) (UniProt P21964); assay: Confirmatory Screen for Target Class Profiling of Small Molecule Inhibitors of Methyltransferases (AID 1745852); conditions: MTase-Glo luminescence, SAH detection, recombinant enzyme; measured here: COMT max response; stronger effect = lower value
Catechol O-methyltransferase (Homo sapiens), sequence (P21964 whole entry, looked up): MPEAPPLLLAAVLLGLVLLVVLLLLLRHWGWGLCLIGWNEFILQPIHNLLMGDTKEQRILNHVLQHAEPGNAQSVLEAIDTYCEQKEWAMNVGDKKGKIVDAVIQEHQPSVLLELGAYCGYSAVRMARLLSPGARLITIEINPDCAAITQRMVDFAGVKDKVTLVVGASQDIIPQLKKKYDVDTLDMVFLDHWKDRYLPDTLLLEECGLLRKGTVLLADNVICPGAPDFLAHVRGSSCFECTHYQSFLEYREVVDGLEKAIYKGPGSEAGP

[7] = biological target: Guanidinoacetate N-methyltransferase (Homo sapiens) (UniProt Q14353); assay: as above; conditions: MTase-Glo luminescence, SAH detection, recombinant enzyme; activity change, negative = inhibition: at 85.7 µM (top of the series) unless noted
[8] = biological target: Nicotinamide N-methyltransferase (Homo sapiens) (UniProt P40261); assay: as above; conditions: MTase-Glo luminescence, SAH detection, recombinant enzyme; measured here: NNMT max response; stronger effect = lower value
Nicotinamide N-methyltransferase (Homo sapiens), sequence (P40261 whole entry, looked up): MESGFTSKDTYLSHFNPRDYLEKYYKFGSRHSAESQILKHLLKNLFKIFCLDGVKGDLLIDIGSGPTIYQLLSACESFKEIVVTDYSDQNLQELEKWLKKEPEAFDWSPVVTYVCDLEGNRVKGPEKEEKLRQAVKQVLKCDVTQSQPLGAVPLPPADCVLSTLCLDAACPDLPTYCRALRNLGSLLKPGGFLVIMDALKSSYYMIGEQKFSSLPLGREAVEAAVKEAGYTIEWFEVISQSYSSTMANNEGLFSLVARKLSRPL

[9] = biological target: Phenylethanolamine N-methyltransferase (Homo sapiens) (UniProt P11086); assay: as above; conditions: MTase-Glo luminescence, SAH detection, recombinant enzyme; measured here: PNMT max response; stronger effect = lower value
Phenylethanolamine N-methyltransferase (Homo sapiens), sequence (P11086 whole entry, looked up): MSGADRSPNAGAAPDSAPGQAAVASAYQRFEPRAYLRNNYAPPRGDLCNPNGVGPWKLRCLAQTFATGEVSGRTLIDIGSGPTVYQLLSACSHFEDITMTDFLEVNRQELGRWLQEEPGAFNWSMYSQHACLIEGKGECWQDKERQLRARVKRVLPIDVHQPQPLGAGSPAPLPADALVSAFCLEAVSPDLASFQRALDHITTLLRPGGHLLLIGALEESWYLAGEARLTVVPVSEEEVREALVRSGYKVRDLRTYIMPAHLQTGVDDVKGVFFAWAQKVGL

[10] = NCATS anti-infectives library activity on HEK293 viability as a counter-qHTS vs the C. elegans viability qHTS (AID 1745854)
Summary of the method: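 CellTiter-Glo luminescence, read on a CCD imager, scored viability of HEK293 cells after 24 hr compound exposure at 37C. Library tested in several concentrations, 1:5 steps, up to 41.7 uM; digitonin served as control.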

[11] = Counterscreen for APE1 Inhibitors: Fluorescent Dye Displacement Validation Assay (AID 1707)
Summary of the method: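 Signal: ThO fluorescence (ex 480 nm/em 540 nm) on binding 50 nM dsDNA; displacement by test compound reduces it. Conditions: 250 nM dye, 50 mM Tris-HCl pH7.5, 2 mM MgCl2, 50mM NaCl, 0.01% Tween-20.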

[12] = biological target: Endonuclease 4 (Escherichia coli (strain K12)) (UniProt P0A6C1); assay: Counterscreen for APE1 Inhibitors: qHTS Validation Assay for Inhibitors of Endonuclease IV (AID 1708)
Summary of the method: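 Measured as reaction progress, the fluorescence gain between first and third kinetic reads after adding 50 nM TAMRA/BHQ-2 THF duplex to 2 nM enzyme preincubated 15 min with compound; 2 mM MgCl2, pH 7.5.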

[13] = qHTS for differential inhibitors of proliferation of Plasmodium falciparum line 7G8 (AID 1815);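 further: potency means the concentration at half of the fitted maximal effect; parasite growth measured after three days of incubation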
[14] = qHTS for differential inhibitors of proliferation of Plasmodium falciparum line GB4 (AID 1816); conditions: Potency: Plasmodium falciparum GB4 proliferation inhibition;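 further: potency means the concentration at half of the fitted maximal effect; parasite growth measured after 72 h incubation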
[15] = qHTS for differential inhibitors of proliferation of Plasmodium falciparum line 3D7 (AID 1876); further: potency means the concentration at half of the fitted maximal effect
[16] = qHTS for differential inhibitors of proliferation of Plasmodium falciparum line D10 (AID 1877);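 further: potency means the concentration at half of the fitted maximal effect; parasites grown with compound for 72 h before DNA staining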
[17] = qHTS for differential inhibitors of proliferation of Plasmodium falciparum line Dd2 (AID 1882); conditions: Potency: Plasmodium falciparum Dd2 proliferation inhibition; further: potency means the concentration at half of the fitted maximal effect; nearly all actives have a fitted effect of over 65% in size
Summary of the method: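 RBC culture, 0.3% parasitemia / 2.5% Hct final; cpd added by pin tool in DMSO; 72 h, 37 C, 5% CO2; lysis buffer + SYBR Green I, o/n RT dark; FI 485/535; norm. to artemisinin 0.29 uM and DMSO.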

[18] = qHTS for differential inhibitors of proliferation of Plasmodium falciparum line W2 (AID 1883); conditions: Potency: Plasmodium falciparum W2 proliferation inhibition;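 further: potency means the concentration at half of the fitted maximal effect; parasites grown with compound for 72 h before lysis and staining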
[19] = qHTS for differential inhibitors of proliferation of Plasmodium falciparum line HB3 (AID 1886); conditions: Potency: Plasmodium falciparum HB3 proliferation inhibition;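 further: potency means the concentration at half of the fitted maximal effect; parasites grown with compound for 72 h before SYBR Green readout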
[20] = biological target: ATP-dependent DNA helicase Q1 (Homo sapiens) (UniProt P46063); assay: qHTS Validation Assay for Inhibitors of RecQ-Like Dna Helicase 1 (RECQ1) (AID 2353)
Summary of the method: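 RECQ1T1 50 nM; forked duplex (20 bp + 30-nt ss tails) 200 nM, ATP 2 mM final; pH 8.0, 2 mM MgCl2, 2.5 ug/ml poly(dI-dC); 15 min compound preincubation; discontinuous kinetic read over 2 h at RT.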

[21] = Validation screen for inhibitors of Lassa infection (AID 463096; calls by dose curve; further: potency means the concentration at half of the fitted maximal effect)
[22] = Validation screen for small molecules that induce DNA re-replication in MCF 10A normal breast cells (AID 463097); further: potency means the concentration at half of the fitted maximal effect; nearly all actives have a fitted effect of over 60% in size
Summary of the method: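 Readout: Hoechst nuclear fluorescence intensity, 405 ex / 500-530 em, by scanning plate imager; re-replication scored as increase in nuclei with elevated DNA content. Cells exposed to compound 48 hr, 37 C, 5% CO2 beforehand.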

[23] = Quantitative high throughput screen for delayed death inhibitors of the malarial parasite plastid, 96 hour incubation (AID 488745); further: potency means the concentration at half of the fitted maximal effect; nearly all actives have a fitted effect of over 70% in size
Summary of the method: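 Luciferase-expressing P. falciparum, infected RBCs 2% Hct/0.1% parasitemia (final); 96 h cpd exposure, 37 C, 5% CO2; RPMI 1640 + 0.5% Albumax, bicarbonate, gentamycin. Readout: luminescence loss = growth inhibition.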

[24] = Quantitative high throughput screen for delayed death inhibitors of the malarial parasite plastid, 48 hour incubation (AID 488752); further: potency means the concentration at half of the fitted maximal effect; nearly all actives have a fitted effect of over 65% in size
Summary of the method: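 Luciferase-expressing P. falciparum in RBCs, 2% Hct, 0.1% parasitemia final; RPMI 1640 + 0.5% Albumax; 48 h, 37 C, 5% CO2; luminescence readout, signal drop = growth inhibition.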

[25] = biological target: M-phase phosphoprotein 8 (Homo sapiens) (UniProt Q99549); assay: qHTS Validation Assay for Inhibitors for MPP8 Chromodomain Interactions with Methylated Histone Tails (AID 488949);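 further: AlphaScreen signal from MPP8 chromodomain bound to biotinylated H3K9me3 peptide; top concentration of the series differs between compounds; nearly all actives have a fitted effect of over 55% in size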
M-phase phosphoprotein 8 (Homo sapiens), sequence (Q99549 whole entry, looked up): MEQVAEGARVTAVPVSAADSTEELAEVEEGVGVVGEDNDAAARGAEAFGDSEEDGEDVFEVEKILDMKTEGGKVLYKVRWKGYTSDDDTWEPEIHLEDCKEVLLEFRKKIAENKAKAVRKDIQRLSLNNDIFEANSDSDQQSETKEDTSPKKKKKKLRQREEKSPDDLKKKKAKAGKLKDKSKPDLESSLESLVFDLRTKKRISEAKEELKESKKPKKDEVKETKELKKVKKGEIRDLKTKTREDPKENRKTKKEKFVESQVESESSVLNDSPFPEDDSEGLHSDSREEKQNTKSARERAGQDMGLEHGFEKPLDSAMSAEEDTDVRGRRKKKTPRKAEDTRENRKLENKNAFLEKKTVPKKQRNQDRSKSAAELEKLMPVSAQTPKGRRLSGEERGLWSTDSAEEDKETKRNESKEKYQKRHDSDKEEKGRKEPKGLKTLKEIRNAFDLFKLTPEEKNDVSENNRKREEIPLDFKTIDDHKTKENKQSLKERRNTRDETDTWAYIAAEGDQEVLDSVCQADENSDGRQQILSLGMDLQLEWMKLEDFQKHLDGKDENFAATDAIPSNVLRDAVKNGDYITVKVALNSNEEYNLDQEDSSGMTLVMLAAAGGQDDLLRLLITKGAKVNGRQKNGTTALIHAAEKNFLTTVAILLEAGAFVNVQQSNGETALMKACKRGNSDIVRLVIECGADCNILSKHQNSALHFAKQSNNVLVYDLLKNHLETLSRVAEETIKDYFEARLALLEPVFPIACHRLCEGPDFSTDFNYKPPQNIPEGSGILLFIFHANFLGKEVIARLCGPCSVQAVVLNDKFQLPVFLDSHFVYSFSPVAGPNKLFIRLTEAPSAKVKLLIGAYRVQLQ
Summary of the method: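 MPP8 (50 nM) was preincubated with biotinylated H3(1-18)K9me3 peptide (50 nM) in PBS pH 7.4, 0.01% Tween-20 for 30 min at room temperature, then with compounds for 30 min; binding was detected by AlphaScreen.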

[26] = biological target: Thyrotropin receptor (Homo sapiens) (UniProt P16473); assay: qHTS Assay for Antagonists of the Thyroid Stimulating Hormone Receptor (AID 488980)
Summary of the method: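 HEK293 cells transfected with human TSHR, suspended in HEPES-buffered HBSS with 70 uM RO 20-1724, were treated with compounds plus TSH at EC80 (4 nM final). cAMP was measured by competitive HTRF (cryptate anti-cAMP antibody, cAMP-d2 acceptor).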

[27] = biological target: Thyrotropin-releasing hormone receptor (Homo sapiens) (UniProt P34981); assay: qHTS for Small Molecule Agonists and Allosteric Enhancers of Human TRH Receptor: Validation Screen for Agonists (AID 493127;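 active means calcium activation more than 3 SD above the typical response in the agonist read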;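 further: intracellular calcium rise by fluo-8 fluorescence before TRH EC20 addition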); conditions: TRH receptor agonist cell assay; at 2 µM; stronger effect = higher value
Thyrotropin-releasing hormone receptor (Homo sapiens), sequence (P34981 whole entry, looked up): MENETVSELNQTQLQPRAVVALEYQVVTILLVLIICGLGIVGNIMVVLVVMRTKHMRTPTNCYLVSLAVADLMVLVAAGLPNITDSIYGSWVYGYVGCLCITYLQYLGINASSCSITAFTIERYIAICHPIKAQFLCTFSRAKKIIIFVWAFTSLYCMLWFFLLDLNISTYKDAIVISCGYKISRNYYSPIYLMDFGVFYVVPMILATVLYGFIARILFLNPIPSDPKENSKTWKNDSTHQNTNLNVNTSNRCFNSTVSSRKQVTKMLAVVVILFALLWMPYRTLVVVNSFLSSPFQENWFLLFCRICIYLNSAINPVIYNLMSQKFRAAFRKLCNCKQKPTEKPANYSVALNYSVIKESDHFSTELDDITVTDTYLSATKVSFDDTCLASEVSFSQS
Summary of the method: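 Read-out: intracellular calcium release measured kinetically by FDSS (fluo-8, ex 480/em 530 nm), 1 reading/s after a 10-cycle baseline. TRHR cells, 2000/well, cultured 18 h at 33.5C, dye-loaded at room temp. Compound-evoked positive calcium signal flags agonists.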

[28] = biological target: Galactokinase (Homo sapiens) (UniProt P51570); assay: qHTS Validation Assay for Inhibitors of Human Galactokinase (GALK) (AID 493189)
Galactokinase (Homo sapiens), sequence (P51570 whole entry, looked up): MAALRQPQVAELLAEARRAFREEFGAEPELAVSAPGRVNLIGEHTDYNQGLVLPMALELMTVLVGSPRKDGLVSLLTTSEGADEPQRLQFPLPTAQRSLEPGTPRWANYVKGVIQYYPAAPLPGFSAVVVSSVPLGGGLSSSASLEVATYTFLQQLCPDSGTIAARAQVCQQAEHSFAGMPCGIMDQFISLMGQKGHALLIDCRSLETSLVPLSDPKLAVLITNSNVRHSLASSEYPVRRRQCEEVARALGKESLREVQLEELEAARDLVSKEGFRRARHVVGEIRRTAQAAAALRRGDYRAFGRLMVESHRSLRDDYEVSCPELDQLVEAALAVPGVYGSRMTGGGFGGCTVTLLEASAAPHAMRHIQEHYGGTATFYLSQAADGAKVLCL
Summary of the method: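 GALK (5 nM) with 35 uM ATP and 100 uM galactose in HEPES pH8.0, MgCl2, NaCl, DTT, BSA; 1 h at room temperature. Residual ATP read by Kinase-Glo Plus luminescence after 10 min.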

For `Cc1cc(C=C2C(=O)NC(=S)NC2=O)c(C)n1C1CCCC1`, the Potency [1] was “inactive”, the Potency [2] was “inactive” and the Potency [3] was “inactive”. For the same compound, the outcome [4] was “inactive” and the Potency [5] was “inactive”.
With `COCCNC(=O)c1c(N)n(CCC(C)C)c2nc3ccccc3nc12` the Potency [1] was “inactive”, the activation [2] was 10.8% [at 17.1 µM, percent relative to cAMP agonist control] (inactive) and the activity change, negative = inhibition [3] was -8.1% [at 12.7 µM] (inactive). The activity change, negative = inhibition [4] was -2.48% [at 30.8 µM] (inactive) and the activation [5] was 26.5% [at 30.8 µM] (inactive).
In the case of `COc1ccc(-n2nnnc2C(c2ccccc2OC(F)(F)F)N2CCC(n3c(=O)[nH]c4ccccc43)CC2)cc1` (configuration not stated), the Potency [1] is reported as “inactive”, the activation [2] is reported as 2.83% [at 17.1 µM, percent relative to cAMP agonist control] (inactive) and the activity change, negative = inhibition [3] is reported as -5.88% [at 12.7 µM] (inactive). For the same compound, the activation [5] was 2.08% [at 30.8 µM] (inactive).
In the case of `O=C1NCN(c2ccccc2)C12CCN(C(c1cc3ccccc3o1)c1nnnn1C1CCCCC1)CC2` (configuration not stated), the Potency [1] is reported as “inactive”, the Potency [2] is reported as “inactive” and the outcome [4] is reported as “inactive”. The Potency [5] was “inactive”.
For `COc1cc(/C=C/c2nc3ccccc3c(=O)n2-c2cccc(O)c2)ccc1O`, the Potency [1] was “inactive”, the Potency [2] was “inactive” and the Potency [3] was “inactive”. The outcome [4] was “inactive”.
For `COc1cccc(C(c2nnnn2Cc2ccccc2)N2CCC(n3c(=O)[nH]c4ccccc43)CC2)c1OC` (configuration not stated), the Potency [1] was “inactive”, the Potency [2] was “inactive” and the outcome [4] was “inactive”.
With `O=C(c1cc(-c2ccc(Cl)cc2)n(-c2ccc(Cl)cc2Cl)n1)N1CCOCC1` the Potency [1] was “inactive”, the Potency [3] was “inactive” and the Potency [5] was “inactive”.
Compound `COc1ccc(-c2cc3c(cn2)CN(C)CCN3)cn1` has an activity [6] of 1.58%, an activity change, negative = inhibition [7] of -1.54% [at 114 µM] and an activity [8] of -5.95%. It also gave an activity [9] of -1.09%.
For `CC(=O)NC[C@H]1C[C@@H]2CCN1C[C@@H]2c1cc(-c2ccc3ccccc3c2)nn1C`, the activity [6] was 4.95%, the activity change, negative = inhibition [7] was 4.16% and the activity [8] was 1.11%. It also gave an activity [9] of 2.7%.
With `CC(=O)O[C@H]1[C@H]2[C@@H](OC(=O)Cc3ccccc3)[C@@H](C)C[C@]2(OC(C)=O)C(=O)/C(C)=C/[C@@H]2[C@H](CC[C@@]13CO3)C2(C)C` the Potency [10] was “inactive”.
For `C[C@@H](N)C(=O)N[C@@H](CO)C(=O)N[C@H](C(=O)N[C@H](C(=O)N[C@H](C(=O)N[C@@H](CC(N)=O)C(=O)N[C@@H](Cc1ccc(O)cc1)C(=O)N[C@H](C(N)=O)[C@@H](C)O)[C@@H](C)O)[C@@H](C)O)[C@@H](C)O`, the Potency [10] was “inactive”.
With `C[C@@H](COc1ccc(Oc2ccccc2)cc1)Oc1ccccn1` the Potency [10] was “inactive”.
In the case of `Cc1cc(/C=C2/C(=O)NC(=O)N(Cc3ccco3)C2=O)c(C)n1-c1ccccc1`, the Potency [3] is reported as “inactive” and the outcome [4] is reported as “inactive”.
In the case of `O=C(Nc1ccccc1F)N[C@@H]1N=C(c2ccccc2)c2ccccc2NC1=O`, the Potency [10] is reported as “inactive”.
With `COc1ccc(C2C=C(C)Oc3c2c(=O)oc2ccccc32)cc1OC` (configuration not stated) the Potency [1] was “inactive”, the Potency [3] was 30.1 µM (active) and the outcome [4] was “inactive”.
With `C=C[C@H]1CN2CC[C@H]1C[C@@H]2CNC(=O)Nc1ccc(Br)cc1` the activity [6] was 4.06%, the activity change, negative = inhibition [7] was -0.845% and the activity [8] was -5.4%. The activity [9] was 4.01%.
With `C/C=C(/C)C(=O)O[C@H]1C(C)=C2C([C@@H]1OC(=O)CCCCCCC)[C@@](C)(OC(C)=O)C[C@@H](OC(=O)CCC)[C@@]1(O)[C@H]2OC(=O)[C@@]1(C)O` (some centres not stated) the outcome [11] was “inactive”, the Potency [12] was “inactive” and the Potency [13] was 4.47 µM (active). The Potency [14] was 3.16 µM (active), the Potency [15] was 4.47 µM (active) and the Potency [16] was 10 µM (active). For the same compound, the Potency [17] was 8.91 µM (active), the Potency [18] was 3.55 µM (active) and the Potency [19] was 10 µM (active). The outcome [20] was “inactive”, the Potency [21] was 3.16 µM (active) and the Potency [22] was 6.31 µM (active). For the same compound, the Potency [23] was 4.15 µM (active), the Potency [24] was 2.94 µM (active) and the Potency [25] was “inactive”. The outcome [26] was “inactive”, the activation [27] was 37.9% (active) and the outcome [28] was “inactive”.
